# A number with no mark means an inactive call. No rule for the calls is given here.
# Assay: assay artefact check, AlphaScreen readout interference – biochemical, artefact control for SUMOylation inhibitor project, SAR follow-up (AID 488777)
# Details: purified counter-screen enzymes, TR-FRET, 60 min
structure (smiles),measurement,value
CCCCNC(=O)c1c(NC(=O)c2ccccc2)n(Cc2ccccc2)c2nc3ccccc3nc12,IC50,> 100 µM
